# Screens deposited in PubChem BioAssay by ICCB-Longwood Screening Facility, Harvard Medical School.
# In the library only some 1.4% were active in any assay of this set; here they are far more common.
# AID504770 – growth inhibitors of E. coli YBA685 in a screen for V. cholerae RctB (chromosome II replication) inhibitors | AID 504770 | E. coli YBA685 rctB-dependent plasmid, OD600 growth, 3 h; hits give low values | 130,000 compounds, 0.27% hits | z-score (test concentration not listed); in the data active = z-score below about -2, passing the limit was not always enough
# Polio RdRp inh – poliovirus RNA polymerase inhibition; P03300; poliovirus polymerase elongation, fluorescence polarization; hits give low values; % elongation, % (compound at 16.7 µg/mL); 150,000 compounds, 0.66% hits; in the data active = % elongation below about 90%
# MenB inh – Mtb MenB enzyme inhibition; AID 540299; MenB enzyme assay, absorbance read-out; 100,000 compounds, 0.43% hits; P9WNP5; inhibition, % (test concentration not listed); in the data active = inhibition above about 21%, passing the limit was not always enough
# Target sequence (P9WNP5 whole entry, looked up): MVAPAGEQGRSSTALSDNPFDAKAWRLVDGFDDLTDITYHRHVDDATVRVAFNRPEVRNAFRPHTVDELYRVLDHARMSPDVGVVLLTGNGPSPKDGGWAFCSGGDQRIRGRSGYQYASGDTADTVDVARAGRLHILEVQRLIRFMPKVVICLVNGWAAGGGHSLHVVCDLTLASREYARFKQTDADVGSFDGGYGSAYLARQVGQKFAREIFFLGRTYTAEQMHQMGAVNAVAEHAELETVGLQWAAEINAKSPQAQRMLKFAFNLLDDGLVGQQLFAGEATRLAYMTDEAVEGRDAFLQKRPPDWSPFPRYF
# Mtb MbtI inh – blocks the Mycobacterium tuberculosis siderophore enzyme MbtI; inhibition, % (concentration not given with the values); P9WFX0; 100,000 compounds, 0.89% hits; purified MbtI enzyme, fluorescence intensity read-out; in the data active = inhibition mostly above about 56%, no sharp cut-off; inactive = mostly below about 77%
# Active calls of the source: *; x = no result shown.
SMILES,AID504770,Polio RdRp inh,MenB inh,Mtb MbtI inh
CCC(C)C12CN3CCN(CC(C)(C3)C1=O)C2 (centres undefined),2.1,100,2,10
O=C(CSC1=NCCc2ccccc21)c1ccccc1Cl,1.3,68*,-18,17
Cc1ccc2ncc(-c3ccc4c(N)c(C)ccc4n3)cc2c1,-0.3,17*,-35,x
Cc1ccc(S(=O)(=O)C(C)(C)C)s1,-0.05,100,18,-8
c1ccc(-c2ccc(-c3ccccn3)nc2)nc1,-2.4*,x,x,x
CN1C2CCC1CC(NC1CCCCC1)C2 (centres undefined),1.2,80*,4,x
Cc1ccc2nc(C(C)O)[nH]c2c1 (centres undefined),0.75,97,-2,-5
O=C(O)c1cn(Cc2ccc(Cl)cc2)c2ccccc12,2.5,x,x,x
Cc1nn(CC(=O)NCCCN2CCN(Cc3ccccc3)CC2)c(=O)c2cc(-c3ccccc3)nn12,-0.35,99,-8,6
CC(O)c1nc2cc3ccccc3cc2[nH]1 (centres undefined),1.5,102,34*,89
COc1ccc(Cl)cc1NC(=O)c1sc(=S)n(C)c1N,-0.35,72*,-24,88*
N#CSc1ccc(N)cc1,-1.5,99,x,6
N#CC(C#N)=Cc1ccc(OC(=O)c2ccccn2)cc1,-0.85,87*,-163,34
COc1ccc(-c2c(C#N)c(N)nc(OC)c2C#N)cc1,0.1,101,-28,42
O=C(O)c1ccc2c(c1)CCCN2,0.75,x,x,x
CC(C)Cn1c(SC(C)C(N)=O)nc2ccccc21 (centres undefined),0.9,107,7,6
O=C(CN1C(=O)CSC1=O)N1CCCC1,0.25,102,-3,-18
S=C(Nc1ccc2[nH]ccc2c1)NC1CCCCC1,0.65,103,-28,0
CSc1ncc(F)c(N(C)C)n1,0.3,102,-7,x
CC1(C)CC(=O)C2=C(C1)Nc1[nH]c(=O)[nH]c(=O)c1C2c1ccc(Br)cc1 (centres undefined),1.9,x,x,x
COc1ccccc1CN1CCN(C(CC(C)C)c2nnnn2Cc2ccc(F)cc2)CC1 (centres undefined),-0.45,101,33*,-2
Cc1cc(N)cc2[nH]c(-c3ccc(N)cc3)nc12,0.8,66*,-7,x
COc1ccc(-n2c(C(C)N3CCCCC3)n[nH]c2=S)cc1 (centres undefined),-5.2*,103,1,-6
COc1ccc(OCCSc2nc(C)cc(=O)[nH]2)cc1,-0.3,102,51*,12
CCCN1C(=O)/C(=C/c2ccc(C)o2)NC1=S,-0.1,101,-74,63*
SMILES,AID504770,Polio RdRp inh,MenB inh,Mtb MbtI inh
O=c1oc2c(o1)=C(c1ccccc1)S(=O)(=O)C=2c1ccccc1,1.2,108,16,58*
O=C1NC(=O)N(c2ccccc2)C(=O)/C1=C/C=C/c1ccco1,-0.3,101,-180,88*
CC(C)c1ccc(NC(=O)C(c2ccccc2)N(C)c2ccccc2)cc1 (centres undefined),x,x,x,2
Oc1ccc(/C=N/n2cnn(Cc3ccccc3Cl)c2=S)c(O)c1,-0.35,87*,-50,27
CC(C)Cn1cc(NC(=O)N2CCN(c3cccc(Cl)c3)CC2)c2ccccc2c1=O,x,106,x,x
COCC(=O)Nc1ccccc1C(C)C,-0.75,98,1,-7
O=S1NN(c2ccccc2)S(=O)NN1c1ccccc1 (centres undefined),-0.95,72*,-68,7
Cc1sc2nc(SCC(=O)c3ccc(O)cc3O)[nH]c(=O)c2c1C,-0.05,76*,13,88*
NNc1ccc(Cl)c(Cl)c1,-3.6*,96,x,-3
C=CCN(CC=C)C(=O)c1cccc(OC)c1,0.45,105,1,x
CN(CCC(N)=O)Cc1ccccc1,-0.45,101,38*,-2
CN(C)C1(CNCc2nc3ccccc3c(=O)[nH]2)CCCCC1,0.35,95,-43,19
CC1(C)CC2CC(C)(CN2C(=O)c2cccs2)C1 (centres undefined),-0.45,100,-31,31
OCCSc1n[nH]c(-c2ccccc2)n1,0.15,100,6,-38
N#Cc1ccc(S(=O)(=O)N2CCNCC2)cc1,-0.1,102,27*,-3
S=C(SN1CCOCC1)N1CCOCC1,-0.55,77*,-69,x
Cc1oc(C)c(C(=O)O)c1C,0.1,29,2,-4
NC(=O)CC1C=CS(=O)(=O)C1 (centres undefined),-0.3,104,x,-8
COC(=O)c1ccc(C(=O)OC)c(NC(=O)c2cc3nc(-c4ccc(C)cc4)cc(C(F)(F)F)n3n2)c1,x,104,x,x
Cc1nc(-c2c[nH]c3ccccc23)c(C)s1,-1.1,73*,-15,x
CN=C1c2c(C)c3cc(OC)ccc3n2CCN1C,0.5,104,8,-75
Cc1ccc(C(=O)c2ccc(C)c(C)c2)cc1C,0.3,102,-21,3
Cc1ccc(Cc2c[nH]c(=S)s2)cc1,-1.3,103,-65,90*
O=C(CSc1cccc[n+]1[O-])c1ccccc1F,1.1,98,-46,22
CCOc1ccccc1NC(=O)C1CCCN(S(=O)(=O)c2c(C)[nH]c(=O)[nH]c2=O)C1 (centres undefined),x,102,x,x
SMILES,AID504770,Polio RdRp inh,MenB inh,Mtb MbtI inh
O=C(CN1C(=O)NC2(CCCC2)C1=O)c1ccccc1,0.3,112,-14,-13
CCOC(=O)c1nn(-c2ccc(OC)cc2)c(=O)c(C#N)c1C,-0.75,x,x,-12
Cc1nc2cc3ccccc3cc2c(=O)n1CCCNC1CCCCC1,1.4,90*,-10,x
CCOc1ccccc1CNc1ncn[nH]1,1.5,x,x,1
CC1=NNC(=O)C1CC(=O)N/N=C/c1sccc1C (centres undefined),-0.4,99,15,0
Cn1cc(NC(=O)N(Cc2ccco2)CC2CCCO2)c2ccccc2c1=O (centres undefined),0.1,82*,-27,-13
S=C(NCc1ccco1)Nc1ccccc1,0.95,102,37*,4
CCCCOc1ccc(CNC(=O)Cc2ccc(NC(=O)N3CCCCc4ccccc43)cc2)cc1,x,105,x,x
CCCCC1(O)CCN(Cc2ccccc2)CC1,-0.45,x,x,x
C=CCn1cn[nH]c1=S,0,101,-7,61*
Cn1nc(-c2ccccc2)[nH]c1=O,-0.7,x,x,x
COC(=O)C1C(=O)NC(S)=C(C#N)C1c1ccccc1Cl (centres undefined),-0.25,106,-12,87*
C#CCOC(=O)Nc1ccc(Cl)c(Cl)c1,-1.1,100,7,-3
COc1cccc(NC(=O)C2CC(=O)n3cnnc3S2)c1 (centres undefined),-0.1,x,x,96*
Cc1ccc(-n2[nH]c(=O)c(N=O)c2O)cc1C,-0.3,78*,-28,17
CCS(=O)(=O)c1ccc2oc(SCC(=O)NCc3ccccc3)nc2c1,-0.05,104,-17,-5
CCOC(=O)c1c(-c2cccs2)csc1NC(=O)c1ccccc1,1.8,106,-34,11
